Assay outcomes (PubChem)
An excerpt weighted towards active compounds, which were near 10% of everything screened.
Luciferase inh: inhibitors of firefly (Photinus pyralis) luciferase; P08659; purified P. pyralis luciferase, luminescence, biochemical; Potency, µM (series often up to 115 µM), usual class: inhibitors; 76,000 compounds, 2.5% hits; note: nearly all actives have a fitted effect of over 65% in size
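Biochemical qHTS: compound (6-point titration) added to 10uM D-luciferin plus 10uM ATP in Tris acetate pH 7.5 buffer with Mg, Tween-20 and BSA, then purified enzyme at 10nM; light output imaged.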
3T3 cytotox: cytotoxic compounds in NIH 3T3 cells. NIH 3T3 viability, CellTiter-Glo ATP luminescence, 48-72 h. Potency, µM (highest dose often 96.7 µM), most hits filed as inhibitors. 94,000 compounds, 4.3% hits; note: nearly all actives have a fitted effect of over 55% in size
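Viability of NIH 3T3 cells after 48 or 72 hr compound treatment at 37 °C was assessed by CellTiter-Glo, with luminescence imaged following a 10 min room-temperature step.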
hNpr1 antagonist: human Npr1 receptor antagonism | 76,000 compounds, 1.6% hits | HEK293 hNpr1 GloSensor cGMP, ANP-stimulated luminescence | P16066 | Potency, µM (top dose mostly 46.3 µM), usual class: inhibitors; calls by dose curve; note: nearly all actives have a fitted effect of over 60% in size
Target sequence (P16066 whole entry, looked up): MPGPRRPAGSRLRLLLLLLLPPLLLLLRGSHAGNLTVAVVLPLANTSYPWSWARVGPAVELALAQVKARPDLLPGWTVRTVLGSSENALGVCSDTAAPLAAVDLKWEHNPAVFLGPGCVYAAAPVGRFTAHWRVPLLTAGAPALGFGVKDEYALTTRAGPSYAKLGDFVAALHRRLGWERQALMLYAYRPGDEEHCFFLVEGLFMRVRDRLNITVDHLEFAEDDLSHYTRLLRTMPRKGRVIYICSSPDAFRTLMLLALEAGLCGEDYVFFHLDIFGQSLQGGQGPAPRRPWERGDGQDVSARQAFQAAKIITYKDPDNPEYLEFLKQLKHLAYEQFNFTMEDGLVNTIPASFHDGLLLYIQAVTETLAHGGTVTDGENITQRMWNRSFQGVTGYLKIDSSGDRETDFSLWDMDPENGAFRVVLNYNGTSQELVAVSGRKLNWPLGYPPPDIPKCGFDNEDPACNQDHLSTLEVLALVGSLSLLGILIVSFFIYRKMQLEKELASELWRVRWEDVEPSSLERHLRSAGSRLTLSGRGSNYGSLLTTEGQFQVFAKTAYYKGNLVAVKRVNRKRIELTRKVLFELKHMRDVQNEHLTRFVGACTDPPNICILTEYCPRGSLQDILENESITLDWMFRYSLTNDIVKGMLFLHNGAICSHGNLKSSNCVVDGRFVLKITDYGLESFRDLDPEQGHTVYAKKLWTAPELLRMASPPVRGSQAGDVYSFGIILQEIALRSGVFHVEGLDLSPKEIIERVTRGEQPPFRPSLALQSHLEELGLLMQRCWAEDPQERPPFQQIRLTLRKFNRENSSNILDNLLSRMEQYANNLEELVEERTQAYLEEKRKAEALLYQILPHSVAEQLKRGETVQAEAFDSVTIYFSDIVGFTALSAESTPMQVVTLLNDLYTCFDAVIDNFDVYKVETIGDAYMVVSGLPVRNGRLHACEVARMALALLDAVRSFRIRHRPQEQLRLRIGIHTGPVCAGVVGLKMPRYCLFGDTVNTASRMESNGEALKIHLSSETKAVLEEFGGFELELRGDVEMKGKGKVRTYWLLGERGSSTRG
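HEK293 cells stably expressing human Npr1 and cGMP GloSensor pGS-40F, loaded 2 h with 2% GloSensor reagent, given compound 30 min at room temperature. Luminescence read before and 20 min after 0.1 nM hNppA.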
GPT2 inh: blocks human glutamate pyruvate transaminase 2; Q8TD30; Recombinant GPT2, coupled pyruvate oxidase/HRP Amplex Red fluorescence; Potency, µM (doses to about 57.7 µM), usual class: inhibitors; 100,000 compounds, 0.25% hits; note: nearly all actives have a fitted effect of over 60% in size
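Inhibition is scored from Amplex Red fluorescence generated when pyruvate oxidase and HRP act on pyruvate released by GPT2. Reactions contain 10ng/uL enzyme, 250uM a-KG and 2mM L-alanine and run 30 min at room temperature.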
HEK293 tox: HEK 293 cell cytotoxicity | 94,000 compounds, 6.6% hits | AID 1345083 | HEK 293 viability, ATP luminescence (CellTiter-Glo), 48-72 h | Potency, µM (titrated, usually from 115 µM), usual class: inhibitors; note: nearly all actives have a fitted effect of over 60% in size
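Read-out: CellTiter-Glo ATP luminescence. Cells: HEK 293, 250 cells/well. Exposure: 48 or 72 hr, 37 degree Celsius.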
Numbers stand for hits; i = inactive; ? = inconclusive; nt = no result given; [ ] = remark or other dose. Unless noted, calls come from the whole dose curve; as a rule, active = well fitted curve in the direction sought with a large enough effect; inconclusive = small, poorly fitted or top-dose-only effect, or another doubt; inactive = no such curve, though single readings can be large; an effect the other way counts as inactive or inconclusive.

SMILES | Luciferase inh | 3T3 cytotox | hNpr1 antagonist | GPT2 inh | HEK293 tox
O=C(COc1ccccc1)N1CCc2c(n(Cc3cccnc3)n(CCc3ccccc3)c2=O)C1 | i | 35µM | i | i | i
COc1ncccc1CN1CC[C@@H]2OCC(=O)N(Cc3ccccc3)[C@H]2CC1 | i | 100µM | i | i | 112µM
O=C(C1CC1)N1CCC(CCOc2ccccc2)C1 (stereo not given) | nt | i | nt | i | i
CC(C)=CCC[C@](C)(O)[C@H]1CC[C@]2(C)[C@@H]1[C@H](O)CC1[C@@]3(C)CC[C@H](O)C(C)(C)C3[C@@H](O[C@@H]3O[C@H](CO)[C@@H](O)[C@H](O)[C@H]3O[C@@H]3OC[C@@H](O)[C@H](O)[C@H]3O)C[C@]12C (stereo not given in full) | nt | nt | nt | i | nt
COc1ccccc1NC(=O)Cn1c(-c2ccccc2)nc(C)c(CCO)c1=O | i | ? | i | i | 35µM
CN(Cc1cnccn1)Cc1ccccc1OCC(O)CN(C)C1CCCCC1 (stereo not given) | i | i | i | i | i
N#Cc1cccc(C(=O)N2CCNc3cnc(Nc4cccc(F)c4)nc3C2)c1 | i | ? | 28µM | i | ?
O=C(NCc1cccc(Cl)c1)c1ccc2nc(-c3ccncc3)oc2c1 | nt | ? | nt | i | ?
O=C(COc1ccccc1)NCCC1CCN(C(=O)Nc2ccccc2)CC1 | i | i | i | i | i
O=C(NC1CCCCCC1)c1nc2sccn2c1-c1ccncc1 | nt | ? | nt | i | ?
COc1cncc(CN2CCC3(CC2)OC(=O)N(Cc2csc(C)n2)C3(C)c2ccccc2)c1 (stereo not given) | i | ? | i | i | i
CC(C)C(=O)NC1CCN(c2ccnc3ccnn23)C1 (stereo not given) | nt | ? | nt | i | ?
O=C1N(CCc2ccccc2)CCOC12CCN(Cc1ccc(F)c(Cl)c1)CC2 | i | 44.7µM | ? | i | 79.4µM
Cc1nn2c(c1-c1cccnc1N1CCOCC1)N(Cc1ccc3c(c1)CCO3)CCC2 | i | 45µM | i | i | i
Cc1ccc2c(n1)N(C)[C@H](CO)CCN(Cc1cccc3c1OCO3)C2 | i | i | i | i | ?
CC(C(=O)N1CCN(c2cc(-c3ccc(Cl)cc3)[nH]n2)CC1)c1ccccc1 (stereo not given) | i | ? | i | i | 28µM
CCCCc1cc(C[C@H]2CNCC[C@H]2CC(=O)N2CCC(Cc3ccccc3)CC2)no1 | i | 28µM | i | i | ?
CCCCCC(=O)N1c2cccc3c2[C@@H](C[C@H]1C(N)=O)CN(Cc1ccc(OC)cc1)C3=O | nt | ? | nt | i | ?
O=C(CN1C(=O)NC(c2ccc(Cl)cc2)C2=C1COC2=O)Nc1ccc(Cl)cc1F (stereo not given) | i | 35.5µM | i | i | ?
COc1cccc(C(=O)N2CCC3(CC2)NC(=O)N(c2cccc(F)c2)N3)c1OC | i | i | i | ? | ?
CCOc1ccc(-c2cc3c(=O)n(CCNC(=O)C4(c5ccccc5)CC4)ccn3n2)cc1 | 25µM | i | i | i | i
Cc1ccc(C2Cn3nnc(C(=O)N4CCC(C(=O)NCc5ccco5)CC4)c3CO2)cc1 (stereo not given) | 31.6µM | i | i | i | i
COc1ccc(Cl)cc1NC(=O)Cn1c(N(C)Cc2ccccc2)nc(C)cc1=O | i | ? | i | i | ?
CSc1ccc(-c2cccc(C(=O)NCC(=O)NCCc3ccc(F)cc3)c2)cc1 | nt | i | nt | i | ?
O=S(=O)(NCC1CN(CC2CC2)CC12CCCCC2)c1cccnc1 (stereo not given) | nt | ? | nt | i | i
SMILES | Luciferase inh | 3T3 cytotox | hNpr1 antagonist | GPT2 inh | HEK293 tox
Cc1ccc(C2Cn3nnc(C(=O)N4CCC(C(=O)NC5CCCCCCC5)CC4)c3CO2)cc1 (stereo not given) | ? | i | i | i | ?
Cc1oc2ccn(Cc3ccc(F)cc3)c(=O)c2c1C(=O)NC1CCCCCC1 | i | ? | i | i | 35µM
CCc1csc(CNc2cc(C3CC(O)C3)nc(N)n2)n1 (stereo not given) | i | ? | i | i[11.5 µM] | ?
COc1ccc(NC(=O)CN2C(=O)NC3(CCOCC3)C2=O)cc1OC | i | i | i | i | i
COc1cccc(-c2cc(C3CCN(C(=O)Nc4ccc(OC)cc4OC)CC3)[nH]n2)c1 | i | ? | i | ? | ?
Cc1ccc(-c2cc3c(=O)n(CCNC(=O)c4ccccc4F)ccn3n2)cc1C | 2µM | i | i | i | ?
Cc1ccc(CCN2CCCCC23Cc2ccccc2CN(C(=O)CCC(=O)O)C3)cc1 (stereo not given) | nt | i | nt | i | i
CN(Cc1ccc(-c2ccccc2)cc1)Cc1cccnc1 | 50µM | ? | 8.9µM | i | ?
COc1ccc(C(=O)N2CCCN(c3nccc(Nc4ccc(C)cc4)n3)C2)cc1 | nt | ? | nt | i | 11µM
O=C1NCc2ccccc2CC12CCCN2CC1=CCCCC1 (stereo not given) | nt | ? | nt | i | ?
COc1cccc(-c2ccc(C(=O)NCCNC(=O)Cc3ccc(F)cc3)cc2)c1 | nt | ? | nt | nt | 89.1µM
COc1ccc(NC(=O)N2CCCC(CN3CCOCC3)CC2)cc1 (stereo not given) | nt | i | nt | i | i
Cn1cc(-c2cnc(Nc3cnccn3)c3c2CCO3)cn1 | ? | ? | i | i | i
O=C(NCc1cc(F)cc(F)c1)c1ccc(N2CC3CC(C2)[C@H]2CCCC(=O)N2C3)nc1 (stereo not given in full) | i | i | i | i | i
COc1ccc(CN2CC3(CCN(S(=O)(=O)c4ccccc4Cl)CC3)C2=O)cc1 | i | ? | i | i | ?
Cc1ncsc1CN1CCC(Cc2ncc(C)n2CC2CC2)C1 (stereo not given) | i | i | i | i | i
O=C(NCc1cccnc1)c1cn2cc(-c3ccccc3)sc2n1 | nt | ? | nt | i | 50µM
Cc1cccc(-c2cccc(CN3CCCC(C(=O)NCCCc4ccccc4)C3)c2)c1 (stereo not given) | nt | 40µM | nt | i | 45µM
CN1CCN(c2cc(=O)c3ccnc(NCc4ccccc4)c3o2)CC1 | i | ? | i | i | i
O=C(Nc1ccccc1)N1Cc2[nH]cnc2C[C@H]1c1nc(-c2ccc3ccccc3c2)no1 | i | i | i | i | i
Cc1ccc2c(n1)N(C)[C@H](CO)CCN(Cc1ccc(C(C)C)cc1)C2 | i | ? | i | i | 63µM
O=C(NCc1ccccn1)C1CCCCN1Cc1ccc(-c2ccsc2)cc1 (stereo not given) | nt | 40µM | nt | ? | 40µM
Cc1ccc(Nc2ccnc(N3CCCC(C(=O)N4CCN(c5ncccn5)CC4)C3)n2)cc1 (stereo not given) | nt | ? | nt | i | 20µM
